Laboratory results from the supplement of paper PMC12024529.

What follows are compounds tested on HEK293 WT BDD-FVIII-Gluc (assay: secreted FVIII-Gluc luciferase Z-score vs DMSO control; higher = more FVIII-Gluc secretion). Details: 5 µM.
Description: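 Natural plant-compound library (480 compounds, ST catalogue IDs) screened on HEK293 cells stably expressing WT BDD-FVIII-Gaussia luciferase fusion at 5 µM. Secreted Gluc activity in the medium is given as a Z-score relative to DMSO controls.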

| SMILES | secreted FVIII-Gluc luciferase Z-score |
| --- | --- |
| C[C@H]1[C@H](C)CC[C@]2(C(=O)O)CC[C@]3(C)C(=CC[C@@H]4[C@@]5(C)CC[C@H](O)C(C)(C)[C@@H]5CC[C@]43C)[C@H]12 | 0.136 |
| O=c1c(O)c(-c2ccc(O)cc2O)oc2cc(O)cc(O)c12 | 0.571 |
| OC1CCC2Cc3ccccc3N=C12 (stereo not given) | -0.361 |
| COc1cc2c(C(=O)c3ccccc3)c3c4c(cc(OC)c(OC)c4c2cc1OC)CCN3C | -1.18 |
| O=C(/C=C/c1ccc(O)c(O)c1)O[C@@H]1CC(O)(C(=O)O)CC(O)C1O (stereo not given in full) | 0.588 |
| COc1cc(-c2cc(=O)c3ccccc3o2)ccc1O | 1.57 |
| O=C(O)c1cc(O)c2c(c1)[C@@H]([C@H]1c3cc(C(=O)O)cc(O)c3C(=O)c3c(O[C@@H]4O[C@H](CO)[C@@H](O)[C@H](O)[C@H]4O)cccc31)c1cccc(O[C@@H]3O[C@H](CO)[C@@H](O)[C@H](O)[C@H]3O)c1C2=O | 0.274 |
| OC[C@H]1O[C@@H](OC[C@H]2O[C@@H](O)[C@H](O)[C@@H](O)[C@@H]2O)[C@H](O)[C@@H](O)[C@@H]1O | 0.42 |
| O=c1cc(-c2cccc(O)c2)oc2cccc(O)c12 | 0.424 |
| Oc1ccc(/C=C/c2cc(O)cc(O)c2)cc1 | 0.294 |
| CC1(C)C=Cc2c(c3ccccc3[nH]c2=O)O1 | 0.817 |
| COc1ccc2c3c1O[C@H]1C[C@@H](O)C=CC31CCN(C)C2 (stereo not given in full) | 0.116 |
| O=c1c(O)c(-c2ccc(O)cc2)oc2ccc(O)cc12 | 0.433 |
| N[C@@H](Cc1ccc(O)cc1)C(=O)O | 0.446 |
| CC(C)C1=CC2=CCC3C(C)(C(=O)O)CCC[C@]3(C)C2CC1 (stereo not given in full) | 0.107 |
